# SARS 3CLpro inh: SARS-CoV 3CLpro protease inhibition. P0C6X7. recombinant SARS-CoV 3CLpro, quenched FRET peptide cleavage. inhibition, % at 6 µM. actives 0.14% (n = 290,000). AID 1706; in the data active = inhibition above about 12%
# Anthrax LF prot: anthrax lethal factor protease inhibition | multiplex microsphere protease cleavage assay, LF | inhibition, % at 10 µM | actives 0.12% (n = 360,000) | AID 588501; note: plate controls were buffer without enzyme for full effect and enzyme alone for no effect
# Target sequence (P15917 whole entry, looked up): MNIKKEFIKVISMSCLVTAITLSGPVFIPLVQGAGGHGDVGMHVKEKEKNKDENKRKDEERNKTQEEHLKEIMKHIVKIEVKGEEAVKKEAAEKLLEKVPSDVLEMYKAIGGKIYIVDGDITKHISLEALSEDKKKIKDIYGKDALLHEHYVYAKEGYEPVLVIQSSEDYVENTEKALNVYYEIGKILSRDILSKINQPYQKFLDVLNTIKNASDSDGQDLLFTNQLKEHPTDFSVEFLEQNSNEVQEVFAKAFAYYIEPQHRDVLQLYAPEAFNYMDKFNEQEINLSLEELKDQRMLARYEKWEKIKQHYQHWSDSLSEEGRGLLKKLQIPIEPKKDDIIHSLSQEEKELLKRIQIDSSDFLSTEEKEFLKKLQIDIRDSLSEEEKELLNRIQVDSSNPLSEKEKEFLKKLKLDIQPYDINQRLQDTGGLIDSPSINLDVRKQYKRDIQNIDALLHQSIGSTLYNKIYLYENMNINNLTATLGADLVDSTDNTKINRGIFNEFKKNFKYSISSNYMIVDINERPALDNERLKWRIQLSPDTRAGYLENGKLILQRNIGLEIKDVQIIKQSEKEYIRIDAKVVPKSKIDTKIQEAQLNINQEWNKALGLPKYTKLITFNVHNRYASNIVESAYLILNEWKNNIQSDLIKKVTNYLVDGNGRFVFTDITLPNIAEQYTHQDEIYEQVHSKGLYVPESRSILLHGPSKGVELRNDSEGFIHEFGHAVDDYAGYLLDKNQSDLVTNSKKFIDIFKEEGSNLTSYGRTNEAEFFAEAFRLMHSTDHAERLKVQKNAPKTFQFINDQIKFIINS
# Autofluor counter: counter-screen for toxin protease inhibitors: compound fluorescence. fluorescence intensity (concentration not given with the values). compound autofluorescence counterscreen, microsphere flow cytometry; hits give high values. actives 3.1% (n = 360,000). AID 624483; in the data active = fluorescence intensity above about 16000; inconclusive = no clear call, values can overlap the other calls
# BoNT-F LC inh: inhibitors of Botulinum neurotoxin F light chain protease. Multiplex microsphere protease cleavage assay, flow cytometry. inhibition, % at 10 µM. actives 0.22% (n = 360,000); in the data active = inhibition above about 35%, passing the limit was not always enough; inconclusive = no clear call, values can overlap the other calls; note: plate controls were buffer without enzyme for full effect and enzyme alone for no effect
# BoNT-A LC inh2: blocks Botulinum neurotoxin A light chain protease; AID 588499; actives 0.17% (n = 360,000); inhibition, % at 10 µM; multiplex microsphere protease substrate cleavage, flow cytometry; note: plate controls were buffer without enzyme for full effect and enzyme alone for no effect
# BJeLR viability: BJeLR cell viability loss. BJeLR (HRASV12) viability, CellTiter-Glo ATP luminescence, 48 h. inhibition, % (no concentration beside the values). actives 0.17% (n = 300,000). AID 1554; in the data active = inhibition above about 50%; inconclusive = no clear call, values can overlap the other calls
# Numbers without * were called inactive; ? = inconclusive; · = no result given. This is a sample that favours compounds with a hit; in the whole collection about 3.6% have one here. Cut-off read from the data, not from the text of the source, unless noted: active = inhibition above about 30%; inconclusive = no clear call, values can overlap the other calls; inactive = below that.
SMILES,SARS 3CLpro inh,Anthrax LF prot,Autofluor counter,BoNT-F LC inh,BoNT-A LC inh2,BJeLR viability
CCOc1cc([C@@H]2C[C@H]3CN(c4ccccc4)C(=O)[C@]34CCCN24)ccc1OC,0,2,22393*,25,-5,-2
COc1ccc(-c2c(NC(=O)CC(C)C)n(C)c3ccccc3c2=O)cc1OC,-6,33*,3179,-10,0,5
CCn1cc(C(=O)NCCN(C)CCc2ccccc2)c(=O)c2cc(S(=O)(=O)N(C)C)ccc21,-1,-2,22712*,-3,-1,-2
Cc1ccc(/C=N/NC(=S)NCCc2ccccc2)s1,6,-3,4496,-6,-1,4
Cc1ccc(NC(=O)CSCC(=O)NC2(C)CCS(=O)(=O)C2)cc1 (stereo not given),·,10,3921,2,0,·
O=C(N/N=C/C=C/c1ccccc1[N+](=O)[O-])c1cccnc1,0,2,2559,3,0,-2
O=C(CN(CCO)c1ccccc1)Nc1ccc(Cl)c(S(=O)(=O)N2CCOCC2)c1,-1,7,4645,-2,-1,2
COc1ccc(CNC(=O)CCCCCn2c(SCC#N)nc3cc4c(cc3c2=O)OCO4)cc1,2,2,19698*,0,?,7
Cc1cccn2c(=O)c(C(=O)NCCCN3CC(C)CC(C)C3)c(O)nc12 (stereo not given),·,-3,6016,8,1,0
CC1(C)Cc2ccccc2-c2nnc(-c3ccc(O)cc3)n21,0,-2,9812,6,-2,-5
COc1cc(CN(C2CC2)S(=O)(=O)c2ccccc2Br)cc(OC)c1,·,0,3111,1,-1,·
C/C=C/Cn1c(Br)nc2c1c(=O)[nH]c(=O)n2C,-6,-4,22506*,1,1,-7
CCN1C(=O)/C(=C/C=C2\N(CC)c3cc(S(=O)(=O)N(C)C)ccc3N2c2ccccc2)SC1=S,-3,38*,6004,14,89*,30
N#Cc1c(-n2ccnc2)cccc1-n1ccnc1,3,-2,21837*,2,2,-3
Cc1ccc(S(=O)(=O)N2CCCN(S(=O)(=O)c3ccc(C)c(C)c3)CC2)cc1C,-3,-7,16751*,-3,-2,5
CCOC(=O)c1[nH]c(=O)[nH]c1CSc1nc(C)cc(C)n1,1,-2,4731,-3,0,-9
CC(C)(C)OC(=O)N1CCc2onc(-c3ccccc3F)c2C1=O,·,-2,3797,-8,-1,·
CN(Cc1nc(-c2ccccn2)no1)S(=O)(=O)c1ccc(Cl)cc1,-2,1,21655*,4,4,6
O=C(OCC(O)C1OC(c2ccccc2)OC(COC(=O)c2ccccc2)C1O)c1ccccc1 (stereo not given),·,-8,6047,-2,0,·
CCOC(=O)CNC(=O)c1sc2ncnc(N3CCc4ccccc4C3)c2c1C,-2,5,19828*,11,7,5
O=C(CNC(=O)c1ccco1)OCC(=O)c1ccc(Br)cc1,5,5,3616,-31,-8,0
N#Cc1c(N)nc2c(c1-c1ccncc1)CCCCC2,1,-6,16184*,-1,0,0
Cc1ccc(N2CC(C(=O)Nc3ccc(S(=O)(=O)NCC4CCCO4)cc3)CC2=O)cc1C (stereo not given),-1,-2,3872,-26,0,-3
S=C(Nc1ccc(Cl)c(Cl)c1)NC1CCCCC1,6,1,21140*,-5,-2,-3
CC(C)c1ccc2c(c1)CC[C@H]1[C@](C)(CN)CCC[C@]21C,·,-11,5972,-20,-1,·
SMILES,SARS 3CLpro inh,Anthrax LF prot,Autofluor counter,BoNT-F LC inh,BoNT-A LC inh2,BJeLR viability
Cc1nc2n(n1)CC(O)CS2 (stereo not given),1,-1,23205*,-6,-3,8
CCN1CCN(CCCNC(=O)c2ccc(/C=C3/Sc4ccccc4N(Cc4ccccc4F)C3=O)cc2)CC1,2,-7,5736,-3,-1,12
Cc1cccc(NC(=O)CSCC(=O)N(C)CCOc2ccc(Cl)cc2)c1,·,-2,?,0,-1,7
COc1cccc(-c2nc(CS(=O)(=O)CC(=O)Nc3cc(OC)ccc3OC)c(C)o2)c1,1,-1,4194,-9,2,-5
CCCOC(=O)CC1C(=O)NCCN1C(=O)OC(C)(C)C (stereo not given),3,-6,4464,-4,-1,·
NC(=O)C1Cc2ccccc2CN1C(=O)c1nn(Cc2ccccc2)c(=O)c2ccccc12 (stereo not given),·,2,?,11,0,·
CCOC(=O)c1cnc(-n2nc(C)cc2C)nc1NC(C)c1ccccc1 (stereo not given),-2,-2,16140*,-3,0,3
CCOC(=O)C1=CCC(C(C)(C)C)N(S(=O)(=O)c2ccc(C)cc2)C1 (stereo not given),·,-1,5969,-2,1,·
C=CCSc1nnc(-c2cc(Br)ccc2N)c(=O)[nH]1,0,-4,4053,-2,2,-6
COc1ccccc1N1CCN(Cc2ccccc2Cl)CC1,-8,-9,23767*,-7,-3,-2
COc1cccc(-c2nnc(SCC(=O)N(C(C)C)C(C)C)o2)c1,-4,-3,24162*,-5,?,8
Cc1ccc([N+](=O)[O-])cc1N=Cc1ccc(Br)s1,0,-5,20554*,2,0,4
Cn1c(N)c(C(=O)Nc2ccc3ccccc3c2)sc1=S,4,-1,21788*,2,?,-8
CCOC(=O)CN(C(=O)CSc1nnc(-c2ccc(OC)c(OC)c2)o1)c1ccccc1,-2,1,20211*,-2,?,-1
CCn1c(SCC(=O)Nc2cc(C)on2)nnc1-c1ccc(S(=O)(=O)N2CCN(C)CC2)cc1,1,0,24027*,1,0,7
CC(=O)NC1C(=O)N(CCN2CCOCC2)c2ccc(Cl)cc21 (stereo not given),13*,2,3643,-39,-9,-2
CC(C)C(=O)Nc1cccc(-c2cnc3ccccc3n2)c1,2,-1,20196*,0,2,-1
O=C(COC(=O)c1c(Cl)ccc(Cl)c1Cl)NC1CCS(=O)(=O)C1 (stereo not given),-5,0,4106,1,1,19
O=C(O)C1C2CCC(O2)C1C(=O)Nc1ccc(Br)cc1F (stereo not given),-1,-4,3230,?,2,-13
CCN(CC)C(=O)C1CCCN(Cc2ccc(OC)c(C)c2)C1 (stereo not given),5,-2,16141*,2,2,4
CCCCCCCCCCn1c2c(c(=N)c3c1CCC3)CCC2,0,-1,4232,6,-1,56*
Cc1ccc(C)c(N2N=C(C(=O)OCc3nnc(-c4ccccc4Br)o3)CCC2=O)c1,·,2,3587,0,0,·
O=c1[nH]c(=O)n2ncnc2[nH]1,·,-2,2878,-10,0,·

# Bioassay records deposited in PubChem BioAssay by several laboratories.
